Tg IFNy HTS: blocks Toxoplasma gondii growth in the presence of IFN-gamma; activity change, negative = inhibition, % (test concentration not listed); Toxoplasma gondii growth in IFN-gamma-treated host cells; stronger effect = lower value; hit rate 3.8% among 69,000; in the data active = activity change below about -70%, passing the limit was not always enough;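 also: host cells are HeLa cells infected with Toxoplasma gondii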
Starred values were filed as active, the others as inactive; i = inactive; ! = a repeat was not active. This is one part of a sample in which hits are shown more often than they occur.

SMILES	Tg IFNy HTS
COCCN1CCOCC12CCN(C(=O)Cc1ccsc1)CC2	-2.6
CCN1c2cc(C)ccc2-n2cccc2C12CCN(C(=O)Nc1cc(Cl)c(OC)cc1OC)CC2	-47.2
COc1ccc(S(=O)(=O)N(C)C[C@H]2Oc3c(NC(=O)c4nc5ccccc5s4)cccc3C(=O)N([C@H](C)CO)C[C@@H]2C)cc1	-54.7
COC(=O)c1c(NC(=O)C(C)C)sc2c1C(C(=O)OC)CC2 (centres undefined)	-94.2*
CN(Cc1ncc[nH]1)c1nc(-c2cccnc2)nc2c1cnn2C	-6.5
Cc1ccc(-c2nc(CCNC(=O)C(=O)NC(C)c3ccccc3)cs2)cc1 (centres undefined)	86.1
NC(=O)c1cnc2n1CCN(C(=O)C1CCCc3c1[nH]c1ccccc31)C2 (centres undefined)	-2.9
O=C(Nc1ccccc1C(=O)Nc1cccc2ccccc12)Nc1cccc2ccccc12	134.9
O=C(Nc1ccc(Cl)cc1)c1cnc(NC2CCCCC2)cc1C(F)(F)F	-110.2*
Cc1noc(C)c1CN(C)C(=O)c1cccc(NCc2cccnc2)c1C	-8.6
C=CCN1CCc2cc(CN(Cc3ccncc3)Cc3ccc(OC)cc3)ccc21	13.7
CC1CCN(c2ncnc3c2cnn3CC(=O)NCCCc2ccccc2)CC1	110.1
O=C(CCCOc1ccc(Cl)cc1Cl)NCc1ccccn1	13.4
COc1ccc2c(c1)CCCN2Cc1ccnc(N2CCCC2)n1	46.4
Fc1ccc(N2CCC3(CC2)CC(c2cccnc2)CO3)cc1 (centres undefined)	-81.7*
COc1ccc(-c2ccncc2C)c(OC)c1	2.3
O=C(NC(=O)c1sc2ccccc2c1Cl)c1ccccc1O	-107.3*
CCOc1cccc(C2c3[nH]c4ccccc4c3CCN2C(=O)C2CC2)c1 (centres undefined)	i
CCOC(=O)c1nc(N(C)c2cccc(Cl)c2)c2ccccc2n1	24.0
O=C(Nc1ccc(F)cc1)N1C[C@@H]2[C@H](c3ccccc31)[C@H](CO)N2Cc1ccccc1Cl	37.4
COc1cc(=O)[nH]c(SCC(=O)Nc2ccc(Cl)cn2)n1	-20.8
CC1CN(CCCn2c3ccccc3c3ccccc32)CC(C)N1 (centres undefined)	-4.0
Cc1cccc(NC(=O)Cn2c(=O)cc(C(=O)N3CCCCC3)c3ccccc32)c1	-45.1
COc1ccc(-c2[nH]c3ncccc3c2CN2CCC(O)(c3ccccc3C)CC2)cc1	-98.0*
CC(c1nccs1)N(C)C(=O)c1ccc(CSc2ncn[nH]2)o1 (centres undefined)	108.5
SMILES	Tg IFNy HTS
COc1ccc(S(=O)(=O)Nc2ccc3c(c2)C(=O)N([C@@H](C)CO)C[C@@H](C)[C@H](CN(C)S(=O)(=O)c2ccc(Cl)cc2)OCCCC[C@H](C)O3)cc1	-102.2*
CCCC(=O)N1CCC2(CCCN2CC2CC2)CC1	-6.1
Nc1nnc(-c2cccc(Cl)c2Cl)c(N)n1	1.8
O=C(c1ccc(Br)cc1)N1CCC2(CC1)Nc1cc(F)ccc1-n1cccc12	38.1
CC(C)COc1ccc(-c2noc(-c3c(O)c4ccccc4[nH]c3=O)n2)cc1	47.7
COc1ccccc1C(=O)N1CCc2c([nH]c3ccccc23)C1c1ccccc1 (centres undefined)	57.9
CCC(=O)Oc1ccc(C(=O)Nc2ccc([N+](=O)[O-])cc2)cc1	109.9
O=C(NCc1noc(C2CCCO2)n1)c1cccc2ccnn12 (centres undefined)	5.8
O=C(Nc1cnn(-c2ncncc2N2CCCCC2)c1)C1CCCCC1	-79.7*
Cc1cc(Oc2ccc(N(C)C)cc2)cc(C2CCCN(C(=O)c3c(C)noc3C)C2)n1 (centres undefined)	-8.8
CN(C)CC(=O)N1CCc2onc(CNc3ncccn3)c2C1	0.1
Cc1nc(-c2ccc(F)cc2)sc1CCNC(=O)C12CC3CC(CC(C3)C1)C2	-91.3*
Cn1cc(N2C(=O)CCC3C2CCN3C(=O)c2ccoc2)cn1 (centres undefined)	-13.2
CCCOc1ccc2nc(NC(=O)OC)[nH]c2c1	-73.0*!
c1ccc(Cc2nc3ccccc3[nH]2)cc1	-15.9
CN(c1ncccc1CNc1nc(Nc2ccc3c(c2)CC(=O)N3)ncc1C(F)(F)F)S(C)(=O)=O	-80.1*
Cc1cc(C)n(Cc2cc(C(=O)N3CCCC3c3ccccc3C)n[nH]2)n1 (centres undefined)	0.6
CCOc1ccccc1NC(=O)N1CCCCC1CCn1cccn1 (centres undefined)	8.7
O=C(Cc1ccccc1)N1CC(C(=O)N2CCCC2)C2(CCOCC2)C1 (centres undefined)	5.8
CCOC(=O)c1cccc(NC(=O)c2ccncc2)c1	25.8
COc1ccc(CNC(=O)N2CCCCC2CCN2CCCC2=O)cc1 (centres undefined)	-2.5
N#CCCn1ncc(C#N)c1-n1cccc1	52.0

Screening results: PubChem BioAssay, Broad Institute
